Laboratory results taken from the supplement of paper PMC13380429.
Where a name gives a salt, the structure may show the parent alone.

What was measured:
[1] = system: Vero E6 infected with SARS-CoV-2; experiment: morphology score (similarity to uninfected cells); higher = more like uninfected cells; settings: 24 h
[2] = system: Vero E6 infected with SARS-CoV-2; experiment: SARS-CoV-2 infection rate relative to infected DMSO; higher = more infection, active = 60 or less; settings: 24 h

SMILES | morphology score [1] | SARS-CoV-2 infection rate [2]
Cc1ccc2c(c1)c1c(n2CCc2ccc(C)nc2)CCN(C)C1 [latrepirdine] (10 µM) | 0.241 | 96.5% (inactive)
COc1ccc2[nH]c([S+]([O-])Cc3ncc(C)c(OC)c3C)nc2c1 (stereo unspecified) [omeprazole] (10 µM) | 0.0924 | 104% (inactive)
CCCCCOC(=O)Nc1nc(=O)n([C@@H]2O[C@H](C)[C@@H](O)[C@H]2O)cc1F [capecitabine] (10 µM) | -0.208 | 114% (inactive)
CN(c1nccc(=O)[nH]1)C1CCN(c2nc3ccccc3n2Cc2ccc(F)cc2)CC1 [mizolastine] (10 µM) | 0.211 | 106% (inactive)
CN(C)CCN(Cc1cccs1)c1ccccn1 [methapyrilene] (10 µM) | -0.165 | 113% (inactive)
CCCCCCCC/C=C/C(=O)O [trans-2-undecenoic-acid] (10 µM) | 0.204 | 112% (inactive)
Cn1cc(-c2ccc3nnc(Sc4ccc5ncccc5c4)n3n2)cn1 (10 µM) | 0.144 | 87% (inactive)
COc1cc2c(cc1OC)-c1c(C)c3ccc(OC)c(OC)c3c[n+]1CC2 [dehydrocorydaline] (10 µM) | 0.0289 | 104% (inactive)
O=C(O)CCCN1CCC(O[C@@H](c2ccc(Cl)cc2)c2ccccn2)CC1 [bepotastine] (10 µM) | 0.0921 | 90% (inactive)
CN(C)CC(c1ccc(O)cc1)C1(O)CCCCC1 (stereo unspecified) [desvenlafaxine] (10 µM) | 0.0229 | 106% (inactive)
O=C(NO)c1ccc2[nH]c(=O)c(CCCc3ccccc3)nc2c1 (10 µM) | -0.0251 | 100% (inactive)
O=C1NCN(c2ccccc2)C12CCN(CC1COc3ccccc3O1)CC2 (stereo unspecified) [spiroxatrine] (10 µM) | -0.179 | 114% (inactive)
CO[C@@]1(NC(=O)C(C(=O)O)c2ccc(O)cc2)C(=O)N2C(C(=O)O)=C(CSc3nnnn3C)CO[C@@H]21 (stereo partly specified) [moxalactam] (10 µM) | -0.0497 | 110% (inactive)
O=C(Nc1cc(C(F)(F)F)cc(C(F)(F)F)c1)c1cnc(Cl)nc1C(F)(F)F (10 µM) | -0.17 | 111% (inactive)
COc1ccc(C(Cl)=C(c2ccc(OC)cc2)c2ccc(OC)cc2)cc1 [chlorotrianisene] (10 µM) | 0.0843 | 95.5% (inactive)
Cc1ccc(-c2ncc[nH]2)cc1NC(=O)c1ccc(OCc2ccccn2)cc1 (10 µM) | 0.0587 | 97% (inactive)
O=C(NCCCNc1nc(Nc2cccc(NC(=O)N3CCCC3)c2)ncc1I)c1cccs1 (0.833333 µM) | 0.0981 | 118% (inactive)
CC(C)[C@@H]1C(=O)N(S(C)(=O)=O)[C@@H]2CCN(C(=O)/C=C/CN3CCCCC3)[C@H]21 (10 µM) | 0.0406 | 106% (inactive)
NC(Cc1ccc(I)cc1)C(=O)O (stereo in doubt) [4-iodo-L-phenylalanine] (10 µM) | 0.202 | 105% (inactive)
CO/N=C(\C(=O)N[C@@H]1C(=O)N2C(C(=O)[O-])=C(C[N+]3(C)CCCC3)CS[C@H]12)c1csc(N)n1 [cefepime] (10 µM) | 0.0622 | 114% (inactive)

SMILES | morphology score [1] | SARS-CoV-2 infection rate [2]
CC[C@H](CC[C@@H](C)[C@H]1CC[C@H]2[C@@H]3CC=C4C[C@@H](O[C@@H]5O[C@H](CO)[C@@H](O)[C@H](O)[C@H]5O)CC[C@]4(C)[C@H]3CC[C@]12C)C(C)C [daucosterol] (10 µM) | 0.0785 | 102% (inactive)
N=C(NCCC[C@H](N)C(=O)O)N[N+](=O)[O-] [NG-nitro-arginine] (10 µM) | -0.0213 | 108% (inactive)
COc1ccc2c(c1)[C@]13CCCC[C@@H]1[C@H](C2)N(C)CC3 [dextromethorphan] (10 µM) | -0.0426 | 112% (inactive)
C=C[C@H]1CN2CC[C@H]1C[C@H]2[C@H](O)c1ccnc2ccccc12 [cinchonidine] (10 µM) | -0.111 | 112% (inactive)
O=c1cc(N2CCNCC2)oc2c(-c3ccccc3)cccc12 (10 µM) | 0.175 | 101% (inactive)
CCNC(=O)[C@@H]1CCCN1C(=O)[C@H](CCCNC(=N)N)NC(=O)[C@H](CC(C)C)NC(=O)[C@@H](CC(C)C)NC(=O)[C@H](Cc1ccc(O)cc1)NC(=O)[C@H](CO)NC(=O)[C@H](Cc1c[nH]c2ccccc12)NC(=O)[C@H](Cc1c[nH]cn1)NC(=O)[C@@H]1CCC(=O)N1 [leuprolide] (10 µM) | -0.258 | 118% (inactive)
CC(C)Cc1ccc([C@@H](C)C(=O)NS(C)(=O)=O)cc1 [reparixin] (10 µM) | 0.135 | 100% (inactive)
CC[C@H](C)[C@H](N)C1=N[C@H](C(=O)N[C@@H](CC(C)C)C(=O)N[C@H](CCC(=O)O)C(=O)N[C@H](C(=O)N[C@H]2CCCCNC(=O)[C@H](CC(N)=O)NC(=O)[C@@H](CC(=O)O)NC(=O)[C@H](Cc3cnc[nH]3)NC(=O)[C@@H](Cc3ccccc3)NC(=O)[C@H]([C@@H](C)CC)NC(=O)[C@@H](CCCN)NC2=O)[C@@H](C)CC)CS1 [bacitracin] (10 µM) | -0.109 | 112% (inactive)
O=C(NC(NC(=S)Nc1ccc(F)c([N+](=O)[O-])c1)C(Cl)(Cl)Cl)C(c1ccccc1)c1ccccc1 (stereo unspecified) (0.833333 µM) | 0.0472 | 104% (inactive)
Cn1c(=O)c(F)c(Nc2ccc(I)cc2F)c2c(=O)n(C[C@@H](O)CO)cnc21 (0.833333 µM) | -0.0443 | 109% (inactive)
CC1(C)S[C@@H]2[C@H](N3C(=O)[C@@H](c4ccccc4)NC3(C)C)C(=O)N2[C@H]1C(=O)O [hetacillin] (10 µM) | 0.138 | 96.5% (inactive)
CC1Cc2ccccc2N1NC(=O)c1ccc(Cl)c(S(N)(=O)=O)c1 (stereo unspecified) [indapamide] (10 µM) | 0.0243 | 112% (inactive)
CC#CCOC(=O)c1c(C)nc2sc3c(c2c1N)CCC(O)C3 (stereo unspecified) (10 µM) | 0.151 | 93% (inactive)
Nc1nccc2c1ncn2C1C=C(CO)C(O)C1O (stereo unspecified) [3-deazaneplanocin-A] (10 µM) | -0.104 | 112% (inactive)
O=c1[nH]c2ccc(Cl)cc2c(N[C@@H]2CN3CCC2CC3)c1-c1nc2ccccc2[nH]1 (10 µM) | -0.162 | 110% (inactive)
CCC1(c2ccc(N)cc2)CCC(=O)NC1=O (stereo unspecified) [aminoglutethimide] (10 µM) | -0.0825 | 110% (inactive)
O=C(/C=C/c1ccc2ccc(C(F)(F)F)cc2n1)c1ccncc1 (10 µM) | 0.389 | 63.5% (inactive)
CCCCCCCC/C=C\CCCCCCCC(=O)NCc1ccc(O)c(OC)c1 [olvanil] (10 µM) | 0.22 | 96% (inactive)
C#C[C@]1(O)CC[C@H]2[C@@H]3CCC4=CC(=O)CC[C@]4(C)[C@H]3CC[C@@]21C [ethisterone] (10 µM) | -0.0671 | 107% (inactive)
FC(F)(F)c1ccc(N2CCNCC2)nc1Cl (10 µM) | 0.273 | 89.5% (inactive)

SMILES | morphology score [1] | SARS-CoV-2 infection rate [2]
CCCCOC(=O)c1cc2c(cn1)[nH]c1ccccc12 [beta-CCB] (10 µM) | 0.156 | 94% (inactive)
C[n+]1ccc(C(=O)NCc2ccccc2)cc1 [enisamium-iodide] (10 µM) | 0.172 | 90% (inactive)
BrC1C(Br)C(Br)C(Br)C(Br)C1Br (stereo unspecified) [1,2,3,4,5,6-hexabromocyclohexane] (10 µM) | 0.416 | 85% (inactive)
C/C=C1\[C@H]2C=C(C)C[C@]1(N)c1ccc(=O)[nH]c1C2 [(-)-Huperzine A] (10 µM) | -0.118 | 108% (inactive)
c1ccc2c(CC3=NCCN3)cccc2c1 [naphazoline] (10 µM) | 0.146 | 99% (inactive)
CCC[C@@H]1C[C@@H](C(=O)N[C@@H]([C@H]2O[C@H](SC)[C@H](O)[C@@H](O)[C@H]2O)[C@@H](C)O)N(C)C1 [lincomycin] (10 µM) | -0.111 | 105% (inactive)
CN1C2C=C(c3sccc3Br)CC1CC2 (stereo unspecified) (10 µM) | 0.427 | 69.5% (inactive)
CCOc1nc2c(N)ncnc2n1CC (10 µM) | 0.236 | 88% (inactive)
CC/C(=C(/c1ccc(OCCN(C)C)cc1)c1cccc(O)c1)c1ccccc1 [droloxifene] (10 µM) | 0.73 | 24% (active)
CN(C)CCc1c[nH]c2ccc(CS(=O)(=O)N3CCCC3)cc12 [almotriptan] (10 µM) | 0.00995 | 110% (inactive)
C[C@]12CCC(=O)C[C@@H]1CC[C@@H]1[C@@H]2CC[C@]2(C)C=CC[C@@H]12 [androstenone] (10 µM) | -0.064 | 112% (inactive)
O=[N+]([O-])c1ccc(O)c([N+](=O)[O-])c1 [2,4-dinitrophenol] (10 µM) | 0.0596 | 97.5% (inactive)
CCCN1CCC[C@@H]2Cc3n[nH]cc3C[C@H]21 [quinpirol-(-)] (10 µM) | 0.203 | 92.5% (inactive)
CCN(CC)C(=O)N[C@H]1C[C@@H]2c3cccc4[nH]cc(c34)C[C@H]2N(C)C1 [terguride] (10 µM) | -0.00522 | 110% (inactive)
O[C@@](Cc1nc(CC2(C(F)(F)F)CC2)c[nH]1)(c1ccc(-n2cccn2)cc1)C(F)(F)F (10 µM) | 0.03 | 112% (inactive)
O[C@H]([C@H](O)[C@@H]1CO1)[C@H]1CO1 [dianhydrogalactitol] (10 µM) | -0.0725 | 114% (inactive)
CCSC(=N)N [EIT-hydrobromide] (10 µM) | -0.0504 | 102% (inactive)
CC1(C)CN(C(=O)c2ccc(-c3cccc4nc(NC(=O)C5CC5)nn34)cc2)C1 [solcitinib] (10 µM) | 0.0939 | 110% (inactive)
